# Compound activity (PubChem BioAssay)
# Compounds with a hit are over-represented: about 3.5% of the library has one in this group of screens.
# MITF primary = MITF inhibitors, primary screen, biochemical, AlphaScreen, human. inhibition, % at 2.6 µM. AlphaScreen MITF homodimerization, bead proximity signal. 0.91% of 650,000 active; in the data active = inhibition above about 50%;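 note: 0% = vehicle wells with protein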
# FBW7 activator = FBW7 E3 ligase activators, primary screen, biochemical, AlphaScreen, human. F-box/WD repeat-containing protein 7 (Homo sapiens), Q969H0. normalized activity (activation), % at 26.1 µM. AlphaScreen FBW7–phospho-cyclin E peptide binding, activator screen. AID 1259310, 2017. 0.13% of 650,000 active; in the data active = normalized activity above about 1.9%;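 note: purified mutant Fbw7 with reduced substrate affinity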
# GPR151 ag = activators of human GPR151, primary screen, cell-based, PathHunter beta-arrestin, luminescence. PathHunter beta-arrestin GPR151 cells. 1% of 650,000 active. AID 1508602, 2020. activation, % at 11.2 µM. G-protein coupled receptor 151 (Homo sapiens), Q8TDV0; in the data active = activation above about 4.9%;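 note: 0% = median of compound wells and 100% = cells with positive control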
# Target sequence (Q8TDV0 whole entry, looked up): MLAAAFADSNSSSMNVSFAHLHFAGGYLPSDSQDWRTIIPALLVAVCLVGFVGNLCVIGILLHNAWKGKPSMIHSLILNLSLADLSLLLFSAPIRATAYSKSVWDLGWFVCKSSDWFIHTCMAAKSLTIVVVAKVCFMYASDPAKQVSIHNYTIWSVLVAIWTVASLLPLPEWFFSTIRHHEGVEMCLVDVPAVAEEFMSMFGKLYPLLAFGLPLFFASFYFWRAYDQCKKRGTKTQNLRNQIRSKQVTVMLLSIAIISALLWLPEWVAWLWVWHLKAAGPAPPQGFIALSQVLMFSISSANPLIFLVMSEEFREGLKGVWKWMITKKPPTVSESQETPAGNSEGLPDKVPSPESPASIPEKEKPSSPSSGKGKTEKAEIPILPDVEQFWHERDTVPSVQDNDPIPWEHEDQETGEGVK
# TEAD-YAP block = TEAD-YAP interaction inhibition, primary screen, TEAD-YAP interaction inhibitor project, luminescence, HEK-TIYL cells. inhibition, % at 9.12 µM. TEAD-Gal4/YAP UAS-luciferase luminescence. 1.4% of 640,000 active. AID 1259422, 2018; in the data active = inhibition above about 32%;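 note: 0% = median of test compound wells and 100% = reference inhibitor wells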
# * hit, by the source's call.
SMILES,MITF primary,FBW7 activator,GPR151 ag,TEAD-YAP block
Cc1ccc(CSc2ccc(C(=O)NNC(=O)c3ccccn3)cc2[N+](=O)[O-])cc1,26.8,0.0,-2.4,49.6*
CC(C)(C)c1ccc(Nc2nc(N)c(C#N)c(CC#N)c2C#N)cc1,-4.3,-0.1,-0.1,-11.8
O=C(CSc1ncnc2sc3c(c12)CCCC3)Nc1ccc(Cl)c(C(F)(F)F)c1,6.7,0.1,0.6,1.5
Cc1ccc(C(=O)N/N=C/C(=O)c2ccccc2)c(C)c1,-7.2,-0.1,-4.7,18.2
COc1ccc(N2C(N)=C(C#N)C(c3ccsc3)C3=C2CCCC3=O)c(OC)c1 (stereo unspecified),8.7,0.6,-0.6,15.8
O=C(COC(=O)c1ccc(O)cc1)NC1CCCCCC1,-5.8,0.1,0.6,-5.8
O=C(N/N=C/c1ccccc1)c1cccc(O)c1,12.8,-0.1,-2.3,33.6*
O=C(CCN1C(=O)c2ccc([N+](=O)[O-])cc2C1=O)Nc1cc(Cl)ccc1O,3.8,-0.2,0.3,1.7
NNc1nc(Nc2ccccc2)nc(Nc2ccccc2)n1,3.9,-0.8,-0.5,35.0*
N#Cc1ccccc1OCC(=O)NNC(=O)CNC(=O)c1cccc(Cl)c1,0.6,0.0,3.1,6.6
O=c1c2ccccc2ncn1-c1ccc([N+](=O)[O-])cc1[N+](=O)[O-],13.2,0.0,-0.9,49.3*
CCc1ccccc1NC(=O)C(=O)N/N=C/c1cc([N+](=O)[O-])ccc1O,-3.8,-0.4,0.8,-7.4
O=C(CN1CCN(c2nc(-c3ccccc3)cs2)CC1)Nc1ccccc1[N+](=O)[O-],7.6,-0.3,0.7,9.8
CC1C(=O)NN=C1C(=O)N/N=C\C=C\c1ccccc1 (stereo unspecified),11.3,-0.3,0.2,-10.2
CC(=O)NC(c1ccc(Cl)cc1Cl)c1ccc2cccnc2c1O (stereo unspecified),41.8,-1.0,2.6,89.3*
Oc1ccc(C2NN=C(Cc3ccccc3)S2)c(O)c1 (stereo unspecified),102.3*,-0.1,0.3,7.7
CC(=O)NC1=NC(=O)/C(=C\c2ccc(OCc3ccccc3)cc2)S1,5.2,-0.1,0.4,-3.1
CCCC(=O)NC(c1ccc(SC)cc1)c1ccc2cccnc2c1O (stereo unspecified),14.6,-0.9,-0.6,82.3*
COc1ccc(-c2cn3nc(N4CCCC(C(=O)N5CCCCCC5)C4)sc3n2)cc1 (stereo unspecified),6.8,-0.2,0.7,45.0*
CC(c1ccccc1)c1ccc(O)c(O)c1 (stereo unspecified),-5.6,-0.5,-2.2,-4.8
CCN(CC)S(=O)(=O)c1cccc(C(=O)Oc2cccc(NC(=O)c3cccc(OC)c3)c2)c1,-1.7,0.0,-4.1,26.1
Oc1ccccc1/C=N\Nc1ccccn1,81.8*,-0.9,1.5,-69.7
CN(CC(=O)NC1CCCC1)S(=O)(=O)c1ccccc1,-0.1,-0.2,-0.3,7.5
CC(Oc1ccccc1C#N)C(=O)Nc1ccc(F)c([N+](=O)[O-])c1 (stereo unspecified),5.3,0.1,-0.2,16.3
CCC(=O)NC(c1ccccc1)c1ccc2cccnc2c1O (stereo unspecified),34.8,-1.9,-0.2,81.8*
SMILES,MITF primary,FBW7 activator,GPR151 ag,TEAD-YAP block
COc1ccccc1C(=O)N/N=C/c1cc(Br)cc(OC)c1O,16.4,0.1,-0.4,-13.9
Cc1ccsc1/C=C1\S/C(=N/c2nccs2)NC1=O,-10.2,-1.3,-4.8,37.5*
COc1ccc(C(=O)C(C)Sc2nc(C)cc(=O)[nH]2)cc1 (stereo unspecified),-10.5,0.6,-2.0,-2.5
NC(=O)Cn1cc(/C=C2/C(=O)N(c3ccccc3)c3ccccc32)c2ccccc21,0.7,-0.1,0.1,5.2
NC(CO)C(=O)N/N=C/c1ccc(O)c(O)c1O (stereo unspecified),95.8*,-0.9,-0.4,-5.0
Cc1ccccc1OCC(=O)Nc1ccccc1C(=O)N1CCCC1,12.4,0.5,-2.0,-13.3
CC1CCCCN1c1ncnc(N)c1[N+](=O)[O-] (stereo unspecified),-3.1,0.0,-1.5,41.5*
COc1cc(Nc2nc3ccc(C(=O)NCc4cccnc4)cc3s2)cc(OC)c1OC,6.1,-0.1,2.5,42.0*
CCc1ccc(N2NC(=O)/C(=C/c3ccc(-c4ccc(S(N)(=O)=O)cc4)o3)C2=O)cc1,9.2,0.0,2.2,12.7
COCc1c(C(=O)N/N=C/c2cc(Cl)ccc2O)nnn1-c1nonc1N,38.0,-0.1,0.1,60.9*
COc1ccc(-c2cc(C(F)(F)F)n3nc(C(=O)NC(C)(C)CC(C)(C)C)cc3n2)cc1OC,-7.9,0.1,-0.9,-10.7
CCOC(=O)c1ccc(N2C(=O)/C(=C\c3ccco3)C(C(=O)OC)=C2C)cc1,66.7*,0.4,-1.1,8.0
Cn1c(COc2ccc(Br)cc2)nc2ccccc21,12.5,0.6,-2.5,-45.1
CCN1C(=O)c2cccc3c(NC(=O)CN4C(=O)c5ccccc5C4=O)ccc1c23,-9.7,-0.1,1.1,-5.3
Cc1cccc(OCC(=O)Nc2nccs2)c1,-11.1,0.0,-5.9,53.5*
CC(=O)N(C1=C(N2CCCC2)C(=O)c2ccccc2C1=O)c1cccc(F)c1,18.3,0.0,-2.1,41.9*
COc1ccc(CCNc2nc(-c3cccc(N)c3)ncc2C)cc1,0.8,-0.1,0.1,44.4*
COc1cc(C(=O)/C=C/Nc2cccc(F)c2)cc(OC)c1OC,-1.5,0.0,2.2,28.4
C=CCOc1ccc(C(Nc2ccccn2)c2ccc3cccnc3c2O)cc1 (stereo unspecified),55.3*,-1.0,0.9,85.7*
Cc1ccc(C2=NNC(c3ccc(O)cc3O)S2)cc1 (stereo unspecified),10.3,0.7,-1.2,79.6*
Cc1cc2oc3c(c(=O)c2cc1Cl)C(c1cccnc1)N(CCN(C)C)C3=O (stereo unspecified),-2.4,-0.1,0.0,-10.2
CC(=O)Nc1ccc(OCCC[n+]2ccccc2)cc1,9.1,1.9*,-1.1,4.4
CC1(C)CC(=O)C2=C(C1)N(c1ccc(Br)cc1)C(N)=C(C#N)C2c1ccc([N+](=O)[O-])cc1 (stereo unspecified),3.2,0.0,-0.3,-2.3
c1ccc(-c2oc3ncnc(NCc4ccco4)c3c2-c2ccccc2)cc1,0.0,0.0,0.5,-4.5
COCCNC(=O)CN(C(=O)CCC(=O)Nc1nccs1)C1CCCC1,-2.1,0.1,1.2,-6.9
SMILES,MITF primary,FBW7 activator,GPR151 ag,TEAD-YAP block
COc1cccc(C(=O)Nc2ccc3c(c2)OCCO3)c1,13.0,0.0,-9.6,79.0*
Oc1ccc(-c2cnn3c(N4CCOCC4)ccnc23)cc1,-0.4,-0.2,-1.4,98.3*
CCN(CC)C(=O)N1c2ccccc2CCc2ccccc21,-1.4,-0.1,1.0,41.9*
Cc1ccc(S(=O)(=O)N(C)C2CCS(=O)(=O)C2)cc1 (stereo unspecified),-7.5,0.1,0.7,-32.2
CCN(C(=O)c1coc(=O)c2ccccc12)c1ccccc1F,10.7,-0.1,2.0,34.7*
COc1nc(NCC(C)C)nc(Oc2ccc(=O)n(-c3ccccc3)n2)n1,3.4,2.4*,0.4,5.5
CC(=O)Oc1ccc(C(=O)Nc2cccc(C(F)(F)F)c2)cc1,-5.2,-0.1,-0.4,-11.3
